Source: PubChem BioAssay (NCI)
Compounds without any hit were thinned out: in the full panel of roughly 83,000, 20% have a hit.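 Negative percent growth values reflect cell death: -40 means 40% of the cells present at the start died, and -100 means all died.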 Calls of active or inactive are those of the source. The calls were made as follows: active = growth percent below 10; inactive = the rest.

Assays:
Experiment in all cases: NCI-60 one-dose screen, 48 h (100 = growth as untreated, 0 = no growth, -100 = all killed)
[1] = test system: SK-MEL-2 melanoma; settings: 10 µM unless noted
[2] = test system: EKVX NSCLC; settings: 10 µM unless noted
[3] = test system: SN12C renal; settings: 10 µM unless noted
[4] = test system: UO-31 renal; settings: 10 µM unless noted
[5] = test system: ACHN renal; settings: 10 µM unless noted
[6] = test system: CAKI-1 renal; settings: 10 µM unless noted
[7] = test system: A498 renal; settings: 10 µM
[8] = test system: HL-60(TB) leukemia; settings: 10 µM unless noted
[9] = test system: CCRF-CEM leukemia; settings: 10 µM unless noted
[10] = test system: MOLT-4 leukemia; settings: 10 µM unless noted
[11] = test system: SR leukemia; settings: 10 µM unless noted
[12] = test system: RPMI-8226 leukemia; settings: 10 µM unless noted
[13] = test system: OVCAR-8 ovarian; settings: 10 µM unless noted
[14] = test system: OVCAR-5 ovarian; settings: 10 µM unless noted
[15] = test system: OVCAR-4 ovarian; settings: 10 µM unless noted
[16] = test system: SK-OV-3 ovarian; settings: 10 µM unless noted
[17] = test system: IGROV1 ovarian; settings: 10 µM unless noted
[18] = test system: OVCAR-3 ovarian; settings: 10 µM unless noted
[19] = test system: HS 578T breast; settings: 10 µM unless noted
[20] = test system: TK-10 renal; settings: 10 µM unless noted

Measured: growth

O=C1NC(=O)C(=Cc2cn(CCCCCCn3c4ccccc4c(=O)c4ccccc43)c3ccccc23)C(=O)N1
active: [7] -49.3%
inactive: [1] 94% | [2] 89.8% | [3] 91.1% | [4] 63.9% | [5] 101% | [6] 97.6% | [8] 78.7% | [9] 80.6% | [10] 63.2% | [11] 93.5% | [12] 76.2% | [13] 91.8% | [14] 22.6% | [15] 85.8% | [16] 77.5% | [17] 79.2% | [18] 99.2% | [19] 103%

CCCCN(CCCC)P(=O)(Oc1ccccc1)Oc1ccccc1
inactive: [1] 43.4% | [2] 59% | [3] 59.9% | [4] 42.2% | [5] 80.8% | [6] 32.4% | [7] 93.8% | [8] 32.5% | [9] 61.9% | [10] 39.4% | [12] 54.4% | [13] 84.1% | [14] 94.1% | [15] 51.5% | [16] 66.7% | [17] 57.3% | [18] 87.2% | [19] 85.3%

COP(=O)(OC)C(O)c1ccc(Cl)cc1 (centres undefined)
inactive: [1] 109% | [2] 98.4% | [3] 108% | [4] 83.3% | [20] 96.5% | [7] 98.5% | [8] 98.9% | [9] 112% | [10] 119% | [11] 96.1% | [12] 104% | [13] 108% | [14] 112% | [15] 104% | [16] 111% | [17] 103% | [18] 94.7% | [19] 94.1%

O=C(CC1(O)C(=O)N(Cc2ccccc2)c2ccc(F)cc21)c1ccc(C(=O)NCC2CCC3(CC2)OOC2(CCCCC2)OO3)cc1 (centres undefined)
active: [1] -12.9% | [2] -68.5% | [3] -59.5% | [4] -76.3% | [5] -80.7% | [6] -87.1% | [7] -88.5% | [8] -57.5% | [9] -36.9% | [10] -48.9% | [11] -44.8% | [12] -29.7% | [13] -30.5% | [14] 4.61% | [15] -32.4% | [17] -38.1% | [18] -76.9% | [19] -9.82%
inactive: [16] 41.1%

[Cl][Hg][c]1cc(Br)cc(Br)c1
inactive: [1] 41.3% | [2] 80% | [3] 24% | [4] 102% | [20] 121% | [7] 75.4% | [12] 23% | [13] 70.4% | [14] 118% | [15] 48.5% | [16] 86.3% | [17] 16.5% | [19] 30.3%
active: [8] -27% | [9] 1.44% | [10] 0.93% | [11] -16.6% | [18] -7.88%

COC(=O)[C@H](Cc1ccccc1)NC(=O)c1csc([C@@H](C[C@H](C(C)C)N(C)C(=O)[C@@H](NC(=O)[C@H]2CCCN2C)C2CC2)OC(C)=O)n1
active: [9] 4.07% | [10] 5.46% | [18] -3.48%
inactive: [1] 31.2% | [2] 33.4% | [3] 33% | [4] 41.1% | [5] 39.9% | [6] 36.8% | [7] 13.5% | [12] 10.9% | [13] 27.3% | [14] 36.1% | [15] 59.5% | [16] 52.8% | [17] 39.1% | [19] 14.6%

C=CC1=C[C@@H]2[C@@H]3O[C@]4(CC[C@H](O4)[C@@H](C)C[C@@H](O)C3=O)C[C@H](O)C3=NCC[C@@]32CC1
active: [1] -45.1% | [2] -29.1% | [3] -15% | [4] -38.8% | [5] -64.8% | [6] -11.4% | [7] -82.6% | [8] -5.3% | [9] 4.16% | [10] 0.671% | [12] -15.9% | [13] -12.3% | [14] -24% | [15] -38.8% | [16] -4.99% | [17] -28.4% | [18] -30.7% | [19] -29.6%

COC(=O)[C@H](Cc1ccccc1)NC(=O)c1csc([C@@H](C[C@H](C(C)C)N(C)C(=O)[C@@H](NC(=O)[C@H]2CCCCN2C)C2CC2)OC(C)=O)n1
inactive: [1] 15.3% | [2] 29.9% | [3] 21.6% | [4] 35.9% | [5] 28.9% | [6] 24.1% | [10] 10.1% | [12] 10.3% | [13] 17% | [14] 32.3% | [15] 49.7% | [17] 29.1%
active: [7] -7.28% | [8] -43.1% | [9] 2.68% | [11] 6.23% | [16] 4.51% | [19] 6.85%

CN(C)C1C(=O)C(C(N)=O)=C(O)C2(O)C(=O)C3=C(O)c4c(O)cccc4C(C)(O)C3CC12.[Cl][Sb]([Cl])[Cl] (centres undefined)
active: [1] -7.83%
inactive: [2] 41% | [3] 41.8% | [4] 54.7% | [5] 59% | [6] 12.3% | [8] 31.4% | [9] 17% | [10] 36.9% | [11] 19.2% | [12] 15.4% | [13] 21.3% | [14] 143% | [15] 44.2% | [16] 76.9% | [17] 45.1% | [19] 31.7%

CC(=O)O[C@@H]1CC[C@]2(C)[C@H]3CC[C@]4(C)C(=O)CC[C@H]4[C@@H]3C[C@@H]3SC(N)=N[C@@]32C1
inactive: [1] 49.8% | [2] 78.3% | [3] 77.3% | [4] 79.3% | [5] 93.7% | [6] 61.1% | [7] 50.7% | [8] 44.5% | [9] 44.2% | [10] 45.6% | [11] 31.7% | [12] 48.4% | [13] 76.8% | [14] 98.7% | [15] 84% | [16] 79.1% | [17] 67.3% | [18] 36.2% | [19] 54.5%

NC(=O)CNc1ccc([As]=[As]c2ccc(NCC(N)=O)cc2)cc1 (centres undefined)
active: [17] 8.16% | [18] -41.5%
inactive: [1] 33.8% | [2] 23.1% | [3] 34% | [4] 54.4% | [5] 71.2% | [6] 12.5% | [7] 58.1% | [8] 19.8% | [10] 58.8% | [11] 14% | [12] 13.5% | [13] 61.2% | [14] 74.6% | [15] 60.6% | [16] 93.7% | [19] 10.5%

Brc1ccc2c(c1)c(-c1nc(-c3c[nH]c4ncccc34)cs1)cn2CCN1CCCCC1
inactive: [1] 82.7% | [2] 66.9% | [3] 80% | [4] 44.8% | [20] 81.5% | [7] 95.7% | [8] 66% | [10] 42% | [11] 16.2% | [12] 51.2% | [13] 83.5% | [14] 109% | [15] 74.9% | [16] 103% | [17] 46.8% | [18] 85.1% | [19] 76.7%

COC(=O)C12CC(NC(=O)c3csc([C@@H](C[C@H](C(C)C)N(C)C(=O)[C@@H](NC(=O)[C@H]4CCCCN4C)C(C)C)OC(C)=O)n3)(C1)C2
active: [9] 8.23% | [18] -17.5%
inactive: [1] 28.5% | [2] 44% | [3] 24.5% | [4] 44.4% | [20] 56.5% | [5] 22.9% | [10] 14.3% | [12] 17.8% | [13] 24.8% | [14] 46.8% | [15] 50.4% | [16] 13.2% | [17] 19.3% | [19] 35.3%

O=P(Oc1ccc(Cl)cc1)(N1CC1)N1CC1
active: [6] 5.92%
inactive: [1] 102% | [2] 101% | [3] 86.7% | [4] 61.1% | [5] 25% | [7] 97.4% | [8] 96% | [9] 82.5% | [10] 84.8% | [12] 88.6% | [13] 89.3% | [14] 117% | [15] 97.3% | [16] 104% | [17] 89.1% | [18] 109% | [19] 103%

Clc1ccc2nnnn2n1
active: [1] -12.1% | [4] 5.04% | [8] -25.8% | [12] 5.38% | [18] -3.95%
inactive: [2] 90% | [3] 51.2% | [20] 37.5% | [5] 43% | [9] 19.6% | [10] 17.3% | [13] 74.1% | [14] 67.1% | [15] 37.8% | [16] 92% | [19] 89.6%

Clc1ccc(CSC(Cn2ccnc2)c2ccc(Cl)cc2Cl)cc1 (centres undefined)
active: [4] 4.12% | [8] -11.6% | [10] 1.87% | [11] 2.95%
inactive: [1] 34.1% | [2] 31.7% | [3] 38.5% | [20] 32.3% | [6] 20.8% | [7] 49.2% | [9] 20% | [12] 29.8% | [13] 14.3% | [15] 25.9% | [16] 71.9% | [17] 29.1% | [18] 38.8% | [19] 63.5%
